RN4220 kill = S. aureus RN4220 growth inhibition | AID 1259311 | OD600, 16 h | inhibition, % (test concentration not listed) | 0.33% of 330,000 active; in the data active means inhibition above about 85%;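 further: plate controls were untreated cells for no effect and reference antibiotic for full effect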
Mtb hypoxia rep = reduces hypoxia-regulated biosensor signal in M. tuberculosis; M. tuberculosis hypoxia-regulated fluorescent reporter, fluorescence; 0.1% of 300,000 active; fluorescence inhibition, % (no concentration beside the values); in the data active means fluorescence inhibition mostly above about 23%, no sharp cut-off; inactive means mostly below about 17%
ugtP null kill = growth inhibition of S. aureus ugtP deletion strain; AID 1259309; S. aureus RN4220 ugtP deletion, OD600 growth, 16 h; growth inhibition, % (test concentration not listed); 0.54% of 330,000 active; in the data active means growth inhibition above about 68%;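 further: plate controls were untreated wells for no effect and antibiotic for full effect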
* = called active by the depositor; / = no result given. Only some compounds are listed: those with a hit (about 0.68% of all), similar ones and a draw of the others.

SMILES	RN4220 kill	Mtb hypoxia rep	ugtP null kill
CC(=O)OCC1=C(C(=O)O)N2C(=O)C(NC(=O)COc3ccc(F)cc3)C2SC1 (stereo not given)	100*	37*	101*
Cn1c(=O)c2c(ncn2CC(=O)NN=C/C=C/c2ccco2)n(C)c1=O	-2	-1	0
Nc1ccccc1C(=O)NNC1=C(C(=O)C(F)(F)F)CCC1	-2	5	52
C[N+]1(C)CCC(OC(=O)[C@@](O)(c2ccccc2)C2CCCC2)C1 (stereo not given in full)	5	4	9
COc1ccc([N+](=O)[O-])c(S(=O)(=O)c2ccc(Cl)cc2)n1	100*	3	100*
O=C(NN=Cc1cc([N+](=O)[O-])ccc1O)Nc1ccccc1	91*	7	71
COc1ccc(C=NNc2ccc([N+](=O)[O-])cc2S(=O)(=O)Nc2ccccc2C(=O)O)cc1OC	0	8	26
CCC1CCCCN1S(=O)(=O)c1ccc(C(=O)Nc2nnc(-c3ccccc3Cl)o2)cc1 (stereo not given)	99*	5	98*
C#CCOCCOCCOCCNc1nc(N2CCN(C(=O)C(CCC(=O)O)n3cc(C(N)C(C)CC)nn3)CC2)nc(N2CCN(C(=O)C(Cc3cc4ccccc4[nH]3)n3cc(C(N)C(C)CC)nn3)CC2)n1 (stereo not given)	7	5	2
CC(C)(C)c1ccc(C(=O)NCC(=O)NNC(=O)c2ccccc2O)cc1	7	2	6
CCCC(=O)Nc1cccc2c1CCCC2	3	6	-6
CC(C)(C)OC(=O)N1CCC[C@H]1C(=O)NN=Cc1ccc2nccnc2c1	0	18	3
CCCCN1CCC2C=CCC(C(=O)Nc3ccc(Cl)c(C(F)(F)F)c3)C2C1=O (stereo not given)	-3	13	1
Cc1ccc(O)c(C(=O)CC(=O)c2ccccc2Cl)c1	100*	-11	99*
O=C(NC(=S)Nc1ccc(N2CCOCC2)cc1)c1ccc(Cl)cc1	3	26	87*
Fc1ccc(CON=CC2=C(Cl)c3ccccc3CC2)cc1	10	/	99*
C=CCCCCCCCCC(=O)N1CCN(c2cc3c(cc2F)c(=O)c(C(=O)O)cn3CC)CC1	-5	3	93*
COc1cccc2sc(Nc3nc(-c4ccccn4)cs3)nc12	99*	-69	99*
O=C(Nc1nnc(-c2ccco2)o1)c1ccc(Cl)s1	18	-2	2
COc1ccc(C(=O)C(C)OC(=O)CNC(=O)c2ccco2)cc1 (stereo not given)	5	31*	12
O=[N+]([O-])c1cccc(NN=Cc2cc([N+](=O)[O-])ccc2O)c1	53	6	22
COc1ccc(C2C=CCN(C(=O)C3CC3)C(Cc3ccccc3)C(=O)N2Cc2ccc(F)cc2)cc1 (stereo not given)	1	4	-31
CN1CC2C(c3ccc(Cl)nc3)C3(c4cccnc4)CC2(C3)C1c1ccccc1 (stereo not given)	6	7	-1
COc1ccc(C(=O)NN=Cc2ccc(OC)c(COc3ccccc3)c2)cc1	1	0	-12
Cc1cc(C)c(OC2(c3ccccc3)OC(=O)c3ccccc32)c(C)c1 (stereo not given)	-3	16	85*
SMILES	RN4220 kill	Mtb hypoxia rep	ugtP null kill
O=[N+]([O-])c1ccc(O)c(C=NNc2nn[nH]n2)c1	95*	1	87*
O=C(NN=Cc1ccc([N+](=O)[O-])cc1)c1ccncc1	-1	11	6
O=C(NN=Cc1ccccc1)c1ccc(OCc2ccccc2)cc1	3	9	7
CCOC1OC(C(=O)O)=CC(c2ccc(C(F)(F)F)cc2)C1CCCO (stereo not given)	3	4	3
CCOC(=O)C1C2COc3cc(OC)ccc3C2N2C(=O)N(c3cccc(Cl)c3)C(=O)[C@]12C (stereo not given in full)	6	-3	2
COc1cccc(N2CCN(C(=O)c3ccc(CS(=O)Cc4ccc(C)cc4)o3)CC2)c1 (stereo not given)	-8	-8	40
O=C1NC(=S)SC1=Cc1ccc(F)cc1	90*	2	92*
Cc1ccc(NC(=O)c2ccc([N+](=O)[O-])o2)c(C)c1	16	14	1
CCC(C)C(NC(=O)NC(C)C)C(=O)O (stereo not given)	5	10	-5
O=C(CCl)N1c2ccccc2Oc2ccc3ccccc3c21	90*	26	99*
CC(C=Cc1cccs1)=CC(=O)O	2	/	2
CCCOc1ccc(CCCN=C(N)N)cc1Cl	37	7	101*
CC(C)(C)OC(=O)NC(C(=O)OC(C)(C)C)c1ccc(C(F)(F)F)cc1 (stereo not given)	3	7	6
COc1ccccc1C1C(C(=O)c2cc3ccccc3o2)=C(O)C(=O)N1c1cc(C)on1 (stereo not given)	8	-5	-1
O=C(Nc1cccc(F)c1)C(=Cc1cccnc1)NC(=O)c1ccco1	-1	1	-5
Cc1nnc(SCC(=O)NC2CCCCC2C)s1 (stereo not given)	4	3	-3
CN(NC(=O)c1ccccc1)c1ncc(C(F)(F)F)cc1Cl	2	0	3
C(=Nc1ccccc1)c1ccc[nH]1	3	3	-2
OCC1NCC(O)C1O (stereo not given)	7	9	10
CCC(C)Sc1ccc(C2C3C(=O)N(CC)C(=O)C3[C@]3(C(=O)OC)CCCCN23)cc1 (stereo not given in full)	-5	6	0
Cc1cc(C)nc(NC(N)=NCCc2ccccc2)n1	7	16	-4
COC(=O)C1=COC(OC2OC(CO)C(O)C(O)C2O)C2C(CO)=CCC12 (stereo not given)	8	5	3
CC1=CC(=NN=C2NC(=O)C(CC(=O)Nc3ccccc3F)S2)CC(C)(C)C1 (stereo not given)	13	7	-6
COc1cccc(C(=O)NN=C2CCCC2)c1	3	1	1
COc1ccccc1C(=O)NNC(=O)c1ccccc1	3	2	10
SMILES	RN4220 kill	Mtb hypoxia rep	ugtP null kill
CCN1C(=NCCc2ccccn2)NC(c2cccc(F)c2)C(C(=O)OC)=C1C (stereo not given)	2	8	-9
COc1cc(C#Cc2c(-c3cncn3C)n(C)c3ccc(-c4ccc(OC)c(OC)c4)cc23)cc(OC)c1	8	-5	29
CCC(C)Sc1ccc(C2N[C@@](C)(C(=O)OC)C3C(=O)N(CC)C(=O)C23)cc1OC (stereo not given in full)	4	-5	-8
CCCCOc1ccc(CN=C(N)N)cc1Cl	5	7	100*
CC(C)C1OC2c3cccc4cccc(c34)C2N1c1ccccc1 (stereo not given)	-3	1	90*
COc1ccc(C=NNC(=O)c2ccccc2O)cc1Cn1cc([N+](=O)[O-])cn1	-1	-7	2
Cc1ccc(S(=O)(=O)NN=C/C=C/c2ccccc2)cc1	7	7	6
C#CCOCCOCCOCCNc1nc(N2CCN(C(=O)C(CCCCN)n3cc(C(N)CC(C)C)nn3)CC2)nc(N2CCN(C(=O)C(Cc3ccc(O)cc3)n3cc(C(N)C(C)CC)nn3)CC2)n1 (stereo not given)	1	4	0
CC1CCN(C(=O)c2[nH]cnc2C(=O)NC(CCCCNC(=O)OC(C)(C)C)C(=O)OC(C)(C)C)CC1 (stereo not given)	4	19	1

Screens as filed in PubChem BioAssay.
